Laboratory results: the supplement of paper PMC10981050
Structures can show the parent of a compound that is named as a salt.

Tested on: K562
Experiment: cell viability relative to vehicle control; higher = less cytotoxic
Settings: 10 µM; SRSF2 genotype: SRSF2 wt/wt
In short: (§1)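 Screening covered the Selleck bioactive, kinase and epigenetic probe libraries, less identity-inconsistent compounds, on CRISPR-edited mutant clones and isogenic wild-type clones of four leukaemia lines. Cells, at 2000 per well in 50 µL medium, received a single 10 µM acoustically dispensed dose. After 48 h the supernatant was removed and CellTiter-Glo luminescence was read. Viability was analysed in Genedata Screener as percent of the on-plate vehicle control.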

Compound	cell viability
CC(C)=CCC/C(C)=C/Cc1c(O)c(CC=C(C)C)c2c(c1O)C(=O)C1=C[C@@H]3C[C@H]4C(C)(C)O[C@@](C/C=C(/C)C(=O)O)(C3=O)[C@@]14O2 [Gambogenic acid]	1.12%
CO[C@H]1C(=O)[C@]2(C)[C@@H](OC)C[C@H]3OC[C@@]3(OC(C)=O)[C@H]2[C@H](OC(=O)c2ccccc2)[C@]2(O)C[C@H](OC(=O)[C@H](O)[C@@H](NC(=O)OC(C)(C)C)c3ccccc3)C(C)=C1C2(C)C [Cabazitaxel (Jevtana)]	36.7%
O=C(CCc1ccc(O)cc1)c1c(O)cc(O)cc1O [Phloretin]	98.1%
CCCCCCCCCCCCc1ccc(S(=O)(=O)Nc2nncs2)cc1	102%
COc1cccc2cc(-c3nc([C@H]4CC[C@H](C(=O)O)CC4)n4ncnc(N)c34)[nH]c12	32.9%
COc1ccc(C[C@H](N)C(=O)N[C@H]2[C@@H](O)[C@H](n3cnc4c(N(C)C)ncnc43)O[C@@H]2CO)cc1 [Puromycin 2HCl]	1.55%
COc1cc(-c2oc3cc(O)cc(O)c3c(=O)c2O[C@@H]2O[C@H](CO[C@@H]3O[C@@H](C)[C@H](O)[C@@H](O)[C@H]3O)[C@@H](O)[C@H](O)[C@H]2O)ccc1O [Narcissoside]	106%
C[C@]12CC[C@@H]3c4ccc(OC(=O)c5ccccc5)cc4CC[C@H]3[C@@H]1CC[C@@H]2O [Estradiol Benzoate]	77.2%
CCCC(=O)NCCc1csc(-c2ccc(Cl)cc2)n1 [Azoramide]	98.4%
C=C[C@]1(C)C[C@@H](OC(=O)CS[C@@H]2C[C@H]3CC[C@@H](C2)N3C)[C@]2(C)[C@H](C)CC[C@]3(CCC(=O)[C@H]32)[C@@H](C)[C@@H]1O [Retapamulin]	84%
Cc1cnc(C(=O)O)c[n+]1[O-] [Acipimox]	97.6%
CC(=O)Nc1cccc(-n2c(=O)n(C3CC3)c(=O)c3c(Nc4ccc(I)cc4F)n(C)c(=O)c(C)c32)c1	77.8%
CCN(CC)CC(=O)Nc1c(C)cccc1C [Lidocaine (Alphacaine)]	111%
Cc1nc(Nc2n[nH]c3c2CN(C(=O)N[C@H](CN(C)C)c2ccccc2)C3(C)C)c2sccc2n1	14.3%
Cc1ccccc1C(=O)Nc1ccc(C(=O)N2CCCC(N(C)C)c3ccccc32)cc1 (stereo unspecified) [Mozavaptan]	85%
NS(=O)(=O)c1cc2c(cc1Cl)N=CNS2(=O)=O [Chlorothiazide]	94.5%
CCCn1/c(=N/C(=O)c2cccc(C(N)=O)c2)[nH]c2ccccc21 [Takinib]	96.3%

Tested on: MARIMO
Experiment: as above
Settings: 10 µM; SRSF2 genotype: SRSF2 P95H/wt
In short: as §1

Compound	cell viability
CC(C)NCC(O)COc1ccc(CCOCC2CC2)cc1 (stereo unspecified) [Betaxolol hydrochloride (Betoptic)]	103%
c1ccc2[nH]c(-c3cscn3)nc2c1 [Thiabendazole]	98.8%
Cc1c[nH]c(C=C2C(=O)Nc3ccccc32)c1CCC(=O)O	95.2%
C[C@H](NC(=O)CCc1nc2ccccc2c(=O)[nH]1)c1ccccc1	106%
C=CC(=O)N1C[C@H](Nc2ncnc3[nH]ccc23)CC[C@@H]1C	94.5%
CC(=O)Nc1ccc(C(=O)Nc2ccccc2N)cc1 [CI994 (Tacedinaline)]	37.9%
N#Cc1c(NC(=O)c2cccc3ccccc23)sc2c1CCCC2 [JNK inhibitor IX]	6.04%
CNC(=O)c1cc(COc2nnc(Nc3ccc(Cl)cc3)c3ccoc23)ccn1 [Telatinib (BAY 57-9352)]	106%
Cn1c(N2CCCCS2(=O)=O)nc(C(=O)NCc2ccc(F)cc2)c(O)c1=O	108%
CCC[C@@H]1C[C@@H](C(=O)N[C@@H]([C@H]2O[C@H](SC)[C@H](O)[C@@H](O)[C@H]2O)[C@H](C)Cl)N(C)C1 [Clindamycin HCl]	94.1%
COCCNC(=O)Nc1ccc2nc(-c3cccs3)c(-c3cccs3)nc2c1 [ACSS2 inhibitor]	85.1%
CC(C)=CCCC(C)(O)C1CCC2(C)C1C(O)CC1C3(C)CCC(O)C(C)(C)C3C(OC3OC(CO)C(O)C(O)C3OC3OC(C)C(O)C(O)C3O)CC12C [(20S)Ginsenoside Rg2]	108%
COC1C(O)C(O)C(O)C(O)C1O (stereo unspecified) [Sequoyitol]	110%
CO[C@H]1C[C@H](O[C@H]2[C@H](C)O[C@@H](O[C@@H]3/C(C)=C/C[C@@H]4C[C@@H](C[C@]5(C=C[C@H](C)[C@@H](C6CCCCC6)O5)O4)OC(=O)[C@@H]4C=C(C)[C@@H](O)[C@H]5OC/C(=C\C=C\[C@@H]3C)[C@]54O)C[C@@H]2OC)O[C@@H](C)[C@@H]1O [Doramectin]	36.8%
C[C@H](CCC(=O)O)[C@H]1CC[C@H]2[C@@H]3[C@@H](O)C[C@@H]4C[C@H](O)CC[C@]4(C)[C@H]3CC[C@]12C [Ursodiol (Actigal Urso)]	103%
C/C=C(\C)C(=O)OC1c2c(ccc3ccc(=O)oc23)OC(C)(C)C1OC(=O)/C(C)=C/C (stereo unspecified) [Praeruptorin B]	84.4%
COc1cc([C@@H]2Oc3cc([C@H]4Oc5cc(O)cc(O)c5C(=O)[C@@H]4O)ccc3O[C@H]2CO)ccc1O [Silymarin (Silybin B)]	99.6%
CCOC(=O)C1=C(COCCN)NC(C)=C(C(=O)OC)[C@@H]1c1ccccc1Cl [Levamlodipine]	72.9%
CC1(C)CC[C@]2(C(=O)O)CC[C@]3(C)C(=CC[C@@H]4[C@@]5(C)CC[C@H](O)[C@@](C)(CO)[C@@H]5CC[C@]43C)[C@@H]2C1 [Hederagenin]	98.4%
O=C(O)[C@]1(Cc2cccc(Nc3nccs3)n2)CC[C@@H](Oc2cccc(Cl)c2F)CC1	66.6%

Compound	cell viability
O=C(Oc1cccc(F)c1OC(=O)c1cccc(O)c1)c1cccc(O)c1	68.8%
C[C@@H](O)[C@H]1C(=O)N2C(C(=O)O)=C(S[C@@H]3CN[C@H](C(=O)N(C)C)C3)[C@H](C)[C@H]12 [Meropenem]	94.7%
CC(C)=CCC/C(C)=C/Cc1c(O)c(CC=C(C)C)c2c(c1O)C(=O)C1=C[C@@H]3C[C@H]4C(C)(C)O[C@@](C/C=C(/C)C(=O)O)(C3=O)[C@@]14O2 [Gambogenic acid]	0.46%
CO[C@H]1C(=O)[C@]2(C)[C@@H](OC)C[C@H]3OC[C@@]3(OC(C)=O)[C@H]2[C@H](OC(=O)c2ccccc2)[C@]2(O)C[C@H](OC(=O)[C@H](O)[C@@H](NC(=O)OC(C)(C)C)c3ccccc3)C(C)=C1C2(C)C [Cabazitaxel (Jevtana)]	7.53%
O=C(CCc1ccc(O)cc1)c1c(O)cc(O)cc1O [Phloretin]	93.5%
CCCCCCCCCCCCc1ccc(S(=O)(=O)Nc2nncs2)cc1	105%
COc1cccc2cc(-c3nc([C@H]4CC[C@H](C(=O)O)CC4)n4ncnc(N)c34)[nH]c12	51.5%
COc1ccc(C[C@H](N)C(=O)N[C@H]2[C@@H](O)[C@H](n3cnc4c(N(C)C)ncnc43)O[C@@H]2CO)cc1 [Puromycin 2HCl]	1.69%
COc1cc(-c2oc3cc(O)cc(O)c3c(=O)c2O[C@@H]2O[C@H](CO[C@@H]3O[C@@H](C)[C@H](O)[C@@H](O)[C@H]3O)[C@@H](O)[C@H](O)[C@H]2O)ccc1O [Narcissoside]	102%
C[C@]12CC[C@@H]3c4ccc(OC(=O)c5ccccc5)cc4CC[C@H]3[C@@H]1CC[C@@H]2O [Estradiol Benzoate]	54.6%
CCCC(=O)NCCc1csc(-c2ccc(Cl)cc2)n1 [Azoramide]	79.9%
C=C[C@]1(C)C[C@@H](OC(=O)CS[C@@H]2C[C@H]3CC[C@@H](C2)N3C)[C@]2(C)[C@H](C)CC[C@]3(CCC(=O)[C@H]32)[C@@H](C)[C@@H]1O [Retapamulin]	85.6%
Cc1cnc(C(=O)O)c[n+]1[O-] [Acipimox]	96.7%
CC(=O)Nc1cccc(-n2c(=O)n(C3CC3)c(=O)c3c(Nc4ccc(I)cc4F)n(C)c(=O)c(C)c32)c1	39.6%
CCN(CC)CC(=O)Nc1c(C)cccc1C [Lidocaine (Alphacaine)]	106%
Cc1nc(Nc2n[nH]c3c2CN(C(=O)N[C@H](CN(C)C)c2ccccc2)C3(C)C)c2sccc2n1	5.65%
Cc1ccccc1C(=O)Nc1ccc(C(=O)N2CCCC(N(C)C)c3ccccc32)cc1 (stereo unspecified) [Mozavaptan]	88.9%
NS(=O)(=O)c1cc2c(cc1Cl)N=CNS2(=O)=O [Chlorothiazide]	98%
CCCn1/c(=N/C(=O)c2cccc(C(N)=O)c2)[nH]c2ccccc21 [Takinib]	98.8%
